This is an account of results in PubChem BioAssay (NCI).

Compounds without any hit were thinned out: in the full panel of roughly 83,000, 20% have a hit.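 For each line, cells grew in 96-well plates with the test compound present at a single concentration for 48 hours.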 Unmarked numbers belong to inactive results. Active and inactive are the calls of the source. Rule for the calls: active = growth percent below 10; inactive = the rest.

Among the test systems are SK-MEL-2 melanoma; EKVX NSCLC; SN12C renal; TK-10 renal; ACHN renal; CAKI-1 renal; A498 renal; CCRF-CEM leukemia; MOLT-4 leukemia; SR leukemia; RPMI-8226 leukemia; OVCAR-8 ovarian; OVCAR-5 ovarian; OVCAR-4 ovarian; SK-OV-3 ovarian; IGROV1 ovarian; OVCAR-3 ovarian; HS 578T breast; NCI/ADR-RES ovarian; UO-31 renal.
Assay in all cases: NCI-60 one-dose screen, 48 h (100 = growth as untreated, 0 = no growth, -100 = all killed)
Common to all, as to settings: 10 µM unless noted

In the case of `O=C(NO)c1ccc(CNc2cccc3nc(C4CC4)n(-c4ccccc4)c(=O)c23)cc1`, the growth with SK-MEL-2 melanoma is 53.7%; with EKVX NSCLC it was 42.2%; in the test on SN12C renal, 15.5%; with TK-10 renal, 13.6%; in the test on ACHN renal, 3.75% (active); in the test with CAKI-1 renal, 7.51% (active). Also, the growth is 13.7% in the test with A498 renal; -13.3% (active) in the test with CCRF-CEM leukemia; -21.7% (active) with MOLT-4 leukemia; 1.62% (active) in the test with SR leukemia; -26.6% (active) with RPMI-8226 leukemia; -15.4% (active) in the test with OVCAR-8 ovarian. Moreover, the growth in the test with OVCAR-5 ovarian is 35.7%; in the test with OVCAR-4 ovarian it was 11.5%; in the test on SK-OV-3 ovarian, 16%; in the test on IGROV1 ovarian, 8.21% (active); in the test on OVCAR-3 ovarian, 0.886% (active); in the test on HS 578T breast it was 39.8%. For the same compound, in the test with NCI/ADR-RES ovarian, the growth was -10.7% (active).
Regarding `COc1cccc(-c2nc3sccn3c2-c2ccnc(NCCN3CCCN(C)S3(=O)=O)n2)c1`, the growth in the test on SK-MEL-2 melanoma is 97.1%; in the test with EKVX NSCLC it was 103%; in the test on SN12C renal it was 64.7%; with TK-10 renal, 120%; with ACHN renal, 54%; with CAKI-1 renal, 50.7%. The growth is 98.1% in the test on A498 renal; 63.3% in the test with CCRF-CEM leukemia; 82.8% in the test on MOLT-4 leukemia; 66.7% with SR leukemia; 103% in the test with RPMI-8226 leukemia; 98.6% in the test with OVCAR-8 ovarian. Further, the growth in the test with OVCAR-5 ovarian is 102%; with OVCAR-4 ovarian it was 78%; in the test with SK-OV-3 ovarian, 62.4%; in the test on IGROV1 ovarian it was 72.7%; in the test on OVCAR-3 ovarian it was 91.2%; in the test with HS 578T breast it was 97.5%. Also, the growth in the test with NCI/ADR-RES ovarian is 84.9%.
In the case of `C=C1C(=O)O[C@H]2[C@H]1CC/C(COC(=O)NCc1cn(C)c3ccccc13)=C\CC[C@@]1(C)O[C@@H]21`, the growth in the test with SK-MEL-2 melanoma was -2.82% (active); in the test on EKVX NSCLC it was 29.6%; with SN12C renal, 2.93% (active); with TK-10 renal it was -47.8% (active); in the test with ACHN renal it was -36.2% (active); with CAKI-1 renal, -18.7% (active). For the same compound, the growth in the test with A498 renal was 63.4%; with CCRF-CEM leukemia, -13.3% (active); in the test with MOLT-4 leukemia it was -15.4% (active); with SR leukemia it was 6.96% (active); in the test with RPMI-8226 leukemia, -29.3% (active); with OVCAR-8 ovarian, 4.58% (active). Also, the growth was 12% in the test on OVCAR-4 ovarian; 60.2% in the test with SK-OV-3 ovarian; 0.634% (active) with IGROV1 ovarian; -80.8% (active) with OVCAR-3 ovarian; 49.6% in the test on HS 578T breast.
For `C=CCOC(=O)C1=C(C)NC2=C(C(=O)CCC2)C1c1ccc(F)cc1` (stereo unspecified), the growth in the test on SK-MEL-2 melanoma was 101%; in the test with EKVX NSCLC it was 102%; in the test on SN12C renal, 92.1%; in the test with UO-31 renal it was 76.1%; with TK-10 renal it was 111%; in the test with ACHN renal it was 89.6%. Besides, the growth in the test with CAKI-1 renal is 84.7%; in the test on CCRF-CEM leukemia it was 98.1%; in the test with MOLT-4 leukemia it was 93.6%; in the test on SR leukemia it was 92.2%; with OVCAR-8 ovarian it was 97%; in the test with OVCAR-5 ovarian it was 98%. The growth in the test with OVCAR-4 ovarian is 98.7%; with SK-OV-3 ovarian, 86.6%; in the test with IGROV1 ovarian, 99.2%; in the test with OVCAR-3 ovarian, 109%; with HS 578T breast it was 88.4%; in the test on NCI/ADR-RES ovarian it was 101%.
For `COc1cc(C2CC(c3ccccc3)=NN2C=O)ccc1Oc1ccnc2cc(Cl)ccc12` (stereo unspecified), the growth in the test on SK-MEL-2 melanoma is 82.4%; with EKVX NSCLC it was 33.5%; with SN12C renal it was 65.4%; in the test on TK-10 renal it was 91.1%; with ACHN renal, 68.9%; in the test on CAKI-1 renal it was 49.6%. In addition, the growth in the test with A498 renal was 76.4%; with CCRF-CEM leukemia, 45.7%; in the test with MOLT-4 leukemia, 12.8%; in the test on SR leukemia, 50.4%; in the test with RPMI-8226 leukemia, 32.1%; with OVCAR-8 ovarian, 38.7%. For the same compound, the growth in the test with OVCAR-5 ovarian is 84.2%; in the test on OVCAR-4 ovarian, 35%; with SK-OV-3 ovarian it was 86.6%; with OVCAR-3 ovarian, 69.9%; in the test on HS 578T breast, 76.2%; in the test with NCI/ADR-RES ovarian, 22.9%.
Regarding `O=C(c1ccc(OCCN2CCCCC2)cc1)c1c(-c2ccc(O)cc2)sc2cc(O)ccc12`, the growth in the test on SK-MEL-2 melanoma is 102%; in the test with EKVX NSCLC, 83.3%; in the test on SN12C renal it was 80.4%; with TK-10 renal, 129%; in the test with ACHN renal, 91.5%; in the test on CAKI-1 renal, 76%. The growth is 90.9% in the test on A498 renal; 59.7% with CCRF-CEM leukemia; 76.3% in the test with MOLT-4 leukemia; 82.9% in the test with RPMI-8226 leukemia; 86.8% in the test with OVCAR-8 ovarian; 124% with OVCAR-5 ovarian. The growth in the test with OVCAR-4 ovarian was 72.8%; in the test on SK-OV-3 ovarian, 100%; in the test on IGROV1 ovarian, 76.1%; in the test with OVCAR-3 ovarian it was 91.8%; in the test on NCI/ADR-RES ovarian, 91.5%.
On to `O=C1Nc2ccc(Cl)cc2/C1=C\c1c(-c2ccc(F)cc2)nc2ccccn12`, for which the growth with SK-MEL-2 melanoma is 66.2%; in the test on EKVX NSCLC, 33.8%; with SN12C renal, 6.4% (active); in the test with UO-31 renal it was 6.63% (active); with TK-10 renal it was 82.8%; in the test with ACHN renal it was 31.4%. Also, the growth is 40.2% in the test with CAKI-1 renal; 5.38% (active) in the test on CCRF-CEM leukemia; -4.17% (active) with MOLT-4 leukemia; 70.4% in the test on RPMI-8226 leukemia; 22% in the test on OVCAR-8 ovarian; 37% in the test with OVCAR-5 ovarian. Also, the growth is -69.7% (active) with OVCAR-4 ovarian; -52.1% (active) with SK-OV-3 ovarian; -70.4% (active) in the test with OVCAR-3 ovarian; 1% (active) with HS 578T breast; -37% (active) in the test with NCI/ADR-RES ovarian.
In the case of `O=C(c1ccccc1)C(CCc1ccccn1)CCc1ccccn1`, the growth in the test with SK-MEL-2 melanoma is 96.1%; with EKVX NSCLC, 107%; with SN12C renal, 95.7%; with TK-10 renal it was 97.3%; in the test on ACHN renal it was 106%; in the test on CAKI-1 renal, 106%. Further, the growth was 100% in the test with A498 renal; 95.3% in the test with CCRF-CEM leukemia; 99% in the test on MOLT-4 leukemia; 83.3% with SR leukemia; 109% in the test with OVCAR-8 ovarian; 99.6% with OVCAR-5 ovarian. Also, the growth with OVCAR-4 ovarian was 111%; in the test with SK-OV-3 ovarian it was 95.8%; in the test with IGROV1 ovarian, 93.2%; with OVCAR-3 ovarian, 103%; in the test with HS 578T breast, 121%; in the test with NCI/ADR-RES ovarian, 105%.
Regarding `CC(C)(C)[Si](C)(C)OC1[C@@H](CNC(N)=O)O[C@@H](n2cnc3c(NC(=O)Nc4ccccc4)ncnc32)[C@H]1O[Si](C)(C)C(C)(C)C` (stereo partly specified), the growth in the test with SK-MEL-2 melanoma was 80.9%; with EKVX NSCLC it was 59.7%; in the test on SN12C renal, -33.7% (active); in the test on TK-10 renal it was 84.5%; in the test with ACHN renal, 40.2%; with CAKI-1 renal, 92.2%. Besides, the growth in the test on A498 renal was 81%; in the test on CCRF-CEM leukemia, 47.9%; with MOLT-4 leukemia, 23.5%; with SR leukemia, 6.81% (active); with RPMI-8226 leukemia, 47.6%; in the test on OVCAR-8 ovarian it was 59.9%. For the same compound, the growth with OVCAR-4 ovarian was 50.3%; in the test on SK-OV-3 ovarian, 93.6%; in the test on IGROV1 ovarian, 56.1%; in the test with OVCAR-3 ovarian, 61.1%; with HS 578T breast, 58.7%; with NCI/ADR-RES ovarian, 58.5%.
